From PubChem BioAssay (NCI)
The panel holds about 83,000 compounds, 20% with a hit somewhere; the sample as a whole holds those more often.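 Step 1: grow cells in 96-well plates. Step 2: add test compound at a single concentration. Step 3: incubate 48 h. Step 4: record percent growth.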 Values without a mark were called inactive. Active and inactive are the calls of the source. How the source made its calls: active means growth percent below 10; inactive means the rest.

How the values were obtained:
Assay in all cases: NCI-60 one-dose screen, 48 h (100 = growth as untreated, 0 = no growth, -100 = all killed)
[1] = test system: NCI-H23 lung; settings: 10 µM unless noted
[2] = test system: NCI-H226 lung; settings: 10 µM unless noted
[3] = test system: NCI-H322M lung; settings: 10 µM unless noted
[4] = test system: HOP-62 NSCLC; settings: 10 µM unless noted
[5] = test system: NCI-H460 lung; settings: 10 µM unless noted
[6] = test system: HOP-92 NSCLC; settings: 10 µM unless noted
[7] = test system: NCI-H522 lung; settings: 10 µM unless noted
[8] = test system: A549/ATCC NSCLC; settings: 10 µM unless noted
[9] = test system: 786-0 renal; settings: 10 µM unless noted
[10] = test system: COLO 205 colon; settings: 10 µM unless noted
[11] = test system: DU-145 prostate; settings: 10 µM unless noted
[12] = test system: K-562 leukemia; settings: 10 µM unless noted
[13] = test system: MALME-3M melanoma; settings: 10 µM unless noted
[14] = test system: MDA-MB-231 breast; settings: 10 µM unless noted
[15] = test system: RXF 393 renal; settings: 10 µM unless noted
[16] = test system: SF-268 CNS; settings: 10 µM unless noted
[17] = test system: SF-295 CNS; settings: 10 µM unless noted
[18] = test system: SF-539 CNS; settings: 10 µM unless noted
[19] = test system: UACC-257 melanoma; settings: 10 µM
[20] = test system: M14 melanoma; settings: 10 µM unless noted

Structure (SMILES)	growth [1]	growth [2] [%]	growth [3] [%]	growth [4]	growth [5]	growth [6]	growth [7]	growth [8]	growth [9]	growth [10]	growth [11] [%]	growth [12]	growth [13]	growth [14]	growth [15]	growth [16] [%]	growth [17]	growth [18]	growth [19]	growth [20] [%]
O=C(O)c1ccc(-n2cc(CNc3ccc(Cl)cc3)c(-c3ccc(F)cc3)n2)cc1	104%	103	95.5	95.8%	98.4%	117%	91.2%	85.4%	101%	119%	103	83.4%	92.9%	94.2%	94.9%	104	87.6%	98.1%	101%	
Oc1ccc(CSc2nnc(-c3ccc(Oc4ccccc4)cc3)o2)c2cccnc12	31.3%	71.8	36.7	9.54% (active)	3.07% (active)	33.7%	40.1%	9.22% (active)	-11.5% (active)	78.2%	45.6	9.13% (active)	70.8%	45.5%	60.6%	28.8	1.44% (active)	31.6%	45.1%	
Cc1[nH]nc2ccc(-c3nc4cnc(N5CCN(C)CC5)cn4c3Nc3ccc(F)cc3Br)cc12	80.4%	87.9	63.3	67.1%	69.6%	61.5%	67.6%	58.7%	4.67% (active)	36.7%	51.8	5.31% (active)	76.8%	8.94% (active)	63.3%	75.8	66.3%	-54.9% (active)	78.8%	
CC1=C2C(=C[C@@](C)(COS(N)(=O)=O)[C@@H]2O)C(=O)[C@](C)(O)C12CC2	23.6%	85.8	74.4	45.7%	7.04% (active)	43.8%	70.5%	21.2%	79.4%	47.7%	15.3	97.2%	88.3%	83%	-30.2% (active)	32.2	20.5%	64.9%	89.3%	76.7
NS(=O)(=O)c1ccc(-n2cc(CC=O)nn2)cc1	105%	99	111	105%	105%	94.8%	94.5%	103%	102%	121%	107	93.6%	108%	103%	99.5%	102	98.6%	99%	102%	
NC(=O)c1c(NC(=O)c2cccc(C(F)(F)F)c2F)sc2c1CCC(=O)C2	4.57% (active)	24.8	98.6	58.4%	10.9%	13.8%	-11.4% (active)	64.8%	30.2%	-9.67% (active)	89.1	13.4%	19.4%	12.9%	-5.49% (active)	21.6	40%	0.149% (active)	12.9%	
O=C(NCCCNc1cc(-c2cn(-c3ccccc3)nc2-c2cccc(O)c2)ccn1)Nc1ccc(F)cc1	26.3%	32.6	35.3	24%	21.4%	-11.5% (active)	1.7% (active)	29.2%	-39.4% (active)	-39.4% (active)	31.4	5.52% (active)	-27.3% (active)	0.136% (active)	-34.9% (active)	18	-44.3% (active)	6.41% (active)	-51.9% (active)	
